This passage reports NP40-soluble protein abundance results from the supplement of paper PMC6411743.

± gives the standard deviation of the averaged measurements. The full data set covers some 5,400 targets. This sample favours those with the largest changes.

Sequence of UniProt O14776 (O14776 whole entry): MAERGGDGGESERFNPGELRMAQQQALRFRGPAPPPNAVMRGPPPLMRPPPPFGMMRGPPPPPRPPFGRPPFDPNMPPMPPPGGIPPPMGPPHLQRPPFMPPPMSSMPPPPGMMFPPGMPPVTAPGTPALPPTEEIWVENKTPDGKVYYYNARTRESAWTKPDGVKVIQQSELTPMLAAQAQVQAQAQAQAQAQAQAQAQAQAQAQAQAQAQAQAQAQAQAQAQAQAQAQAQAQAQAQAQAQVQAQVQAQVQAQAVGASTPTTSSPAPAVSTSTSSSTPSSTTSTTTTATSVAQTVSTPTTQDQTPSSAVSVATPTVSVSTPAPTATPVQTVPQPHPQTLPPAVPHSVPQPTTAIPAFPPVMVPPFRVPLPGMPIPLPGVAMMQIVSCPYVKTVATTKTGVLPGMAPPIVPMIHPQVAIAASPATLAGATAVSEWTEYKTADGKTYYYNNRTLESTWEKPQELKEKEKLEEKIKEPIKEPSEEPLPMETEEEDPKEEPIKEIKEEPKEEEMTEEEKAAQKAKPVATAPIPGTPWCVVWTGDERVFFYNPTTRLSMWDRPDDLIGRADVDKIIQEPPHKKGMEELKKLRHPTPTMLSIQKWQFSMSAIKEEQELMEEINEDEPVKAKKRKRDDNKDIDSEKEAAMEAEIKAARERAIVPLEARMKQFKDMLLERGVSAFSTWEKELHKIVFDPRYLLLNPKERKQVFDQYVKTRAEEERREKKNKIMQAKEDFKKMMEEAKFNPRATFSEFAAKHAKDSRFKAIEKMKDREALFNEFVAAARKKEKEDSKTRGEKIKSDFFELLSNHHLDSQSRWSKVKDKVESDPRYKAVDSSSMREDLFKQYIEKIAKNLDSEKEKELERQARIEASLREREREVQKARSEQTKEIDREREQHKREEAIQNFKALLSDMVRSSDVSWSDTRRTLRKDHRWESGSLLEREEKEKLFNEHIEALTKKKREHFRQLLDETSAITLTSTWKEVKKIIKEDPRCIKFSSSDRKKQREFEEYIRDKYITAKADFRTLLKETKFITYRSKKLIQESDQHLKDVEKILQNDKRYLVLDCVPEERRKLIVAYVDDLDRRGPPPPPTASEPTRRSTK
Sequence of UniProt O43665 (O43665 whole entry): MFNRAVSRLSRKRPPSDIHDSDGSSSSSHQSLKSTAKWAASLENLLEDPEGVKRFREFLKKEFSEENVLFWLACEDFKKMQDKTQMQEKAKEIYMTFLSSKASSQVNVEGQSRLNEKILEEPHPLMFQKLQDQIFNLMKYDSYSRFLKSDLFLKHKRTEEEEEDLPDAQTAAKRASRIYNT
Sequence of UniProt P27144 (P27144 whole entry): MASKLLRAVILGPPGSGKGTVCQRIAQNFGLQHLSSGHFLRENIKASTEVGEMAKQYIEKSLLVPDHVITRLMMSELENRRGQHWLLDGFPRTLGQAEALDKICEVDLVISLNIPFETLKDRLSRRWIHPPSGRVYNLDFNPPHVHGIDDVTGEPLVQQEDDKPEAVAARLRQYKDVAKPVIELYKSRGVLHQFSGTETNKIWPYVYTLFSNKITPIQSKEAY
Sequence of UniProt P11388 (P11388 whole entry): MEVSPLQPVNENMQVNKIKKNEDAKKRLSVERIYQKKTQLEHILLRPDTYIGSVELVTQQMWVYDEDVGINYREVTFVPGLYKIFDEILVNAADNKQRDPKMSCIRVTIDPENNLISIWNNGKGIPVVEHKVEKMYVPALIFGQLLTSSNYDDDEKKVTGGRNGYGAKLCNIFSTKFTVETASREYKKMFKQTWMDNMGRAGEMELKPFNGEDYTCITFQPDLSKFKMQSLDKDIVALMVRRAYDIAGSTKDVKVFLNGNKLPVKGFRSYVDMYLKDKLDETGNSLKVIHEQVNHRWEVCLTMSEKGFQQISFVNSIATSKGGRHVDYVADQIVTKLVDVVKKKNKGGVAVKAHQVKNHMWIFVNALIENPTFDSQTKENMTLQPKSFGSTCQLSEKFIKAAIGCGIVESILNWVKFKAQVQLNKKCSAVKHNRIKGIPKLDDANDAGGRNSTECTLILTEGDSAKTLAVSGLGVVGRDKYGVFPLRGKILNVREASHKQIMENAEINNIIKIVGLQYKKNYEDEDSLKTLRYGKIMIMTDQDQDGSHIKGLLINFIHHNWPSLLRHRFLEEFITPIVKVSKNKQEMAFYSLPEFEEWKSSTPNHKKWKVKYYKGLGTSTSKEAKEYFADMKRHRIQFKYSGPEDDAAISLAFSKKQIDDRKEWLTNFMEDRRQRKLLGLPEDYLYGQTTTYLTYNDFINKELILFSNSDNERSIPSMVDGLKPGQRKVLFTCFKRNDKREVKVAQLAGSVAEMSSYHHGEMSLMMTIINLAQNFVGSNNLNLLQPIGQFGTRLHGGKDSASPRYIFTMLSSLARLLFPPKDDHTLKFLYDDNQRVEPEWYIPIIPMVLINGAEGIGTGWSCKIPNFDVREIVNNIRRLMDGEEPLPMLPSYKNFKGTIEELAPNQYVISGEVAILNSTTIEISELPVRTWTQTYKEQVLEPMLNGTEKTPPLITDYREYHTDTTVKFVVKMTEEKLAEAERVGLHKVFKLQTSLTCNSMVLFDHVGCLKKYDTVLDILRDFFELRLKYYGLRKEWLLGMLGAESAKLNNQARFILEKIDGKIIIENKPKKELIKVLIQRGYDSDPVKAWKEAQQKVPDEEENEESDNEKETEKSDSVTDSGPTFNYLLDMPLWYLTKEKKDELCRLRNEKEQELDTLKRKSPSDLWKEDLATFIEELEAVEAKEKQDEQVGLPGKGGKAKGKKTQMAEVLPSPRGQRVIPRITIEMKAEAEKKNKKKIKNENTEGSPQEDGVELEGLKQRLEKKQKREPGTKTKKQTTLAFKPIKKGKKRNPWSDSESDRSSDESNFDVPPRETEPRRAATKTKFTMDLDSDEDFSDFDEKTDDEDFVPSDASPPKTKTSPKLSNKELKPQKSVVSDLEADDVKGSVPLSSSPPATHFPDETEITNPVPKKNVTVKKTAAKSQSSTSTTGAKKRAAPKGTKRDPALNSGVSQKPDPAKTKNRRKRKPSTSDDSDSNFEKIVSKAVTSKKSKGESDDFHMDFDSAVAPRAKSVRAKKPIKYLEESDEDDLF
Sequence of UniProt P54578 (P54578 whole entry): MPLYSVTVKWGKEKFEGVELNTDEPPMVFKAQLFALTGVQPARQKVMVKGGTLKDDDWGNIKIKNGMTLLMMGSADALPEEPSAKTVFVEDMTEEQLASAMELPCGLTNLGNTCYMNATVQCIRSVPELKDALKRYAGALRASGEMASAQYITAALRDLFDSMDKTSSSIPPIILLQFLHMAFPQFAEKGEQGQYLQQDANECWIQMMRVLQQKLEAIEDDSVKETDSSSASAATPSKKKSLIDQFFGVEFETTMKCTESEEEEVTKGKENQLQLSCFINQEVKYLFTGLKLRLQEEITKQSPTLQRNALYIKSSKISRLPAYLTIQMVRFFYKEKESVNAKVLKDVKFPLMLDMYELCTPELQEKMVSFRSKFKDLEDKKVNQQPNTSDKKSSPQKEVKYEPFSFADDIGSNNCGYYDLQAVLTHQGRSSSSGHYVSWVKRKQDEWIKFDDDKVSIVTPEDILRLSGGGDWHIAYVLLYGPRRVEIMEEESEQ
Sequence of UniProt Q96SW2 (Q96SW2 whole entry, one chain of several): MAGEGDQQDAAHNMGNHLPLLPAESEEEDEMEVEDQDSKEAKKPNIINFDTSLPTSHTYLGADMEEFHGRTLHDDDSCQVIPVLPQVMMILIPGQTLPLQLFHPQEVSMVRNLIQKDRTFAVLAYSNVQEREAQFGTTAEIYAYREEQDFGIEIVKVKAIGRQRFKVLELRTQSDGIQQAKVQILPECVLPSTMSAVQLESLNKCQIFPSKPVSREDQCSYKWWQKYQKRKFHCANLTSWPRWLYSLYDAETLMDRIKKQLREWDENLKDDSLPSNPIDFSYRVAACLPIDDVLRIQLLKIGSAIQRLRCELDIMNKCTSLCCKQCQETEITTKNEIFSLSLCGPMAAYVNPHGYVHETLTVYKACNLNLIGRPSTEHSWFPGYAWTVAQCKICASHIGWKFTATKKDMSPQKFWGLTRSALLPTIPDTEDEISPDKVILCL
Sequence of UniProt O75828 (O75828 whole entry): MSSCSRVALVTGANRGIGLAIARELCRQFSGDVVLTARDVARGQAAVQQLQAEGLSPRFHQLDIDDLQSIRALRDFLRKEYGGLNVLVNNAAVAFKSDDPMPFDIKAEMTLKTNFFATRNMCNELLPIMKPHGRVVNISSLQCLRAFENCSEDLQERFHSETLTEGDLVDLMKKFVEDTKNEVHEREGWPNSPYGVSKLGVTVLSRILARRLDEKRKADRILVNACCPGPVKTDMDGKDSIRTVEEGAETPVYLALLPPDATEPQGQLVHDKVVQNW
Sequence of UniProt P14550 (P14550 whole entry): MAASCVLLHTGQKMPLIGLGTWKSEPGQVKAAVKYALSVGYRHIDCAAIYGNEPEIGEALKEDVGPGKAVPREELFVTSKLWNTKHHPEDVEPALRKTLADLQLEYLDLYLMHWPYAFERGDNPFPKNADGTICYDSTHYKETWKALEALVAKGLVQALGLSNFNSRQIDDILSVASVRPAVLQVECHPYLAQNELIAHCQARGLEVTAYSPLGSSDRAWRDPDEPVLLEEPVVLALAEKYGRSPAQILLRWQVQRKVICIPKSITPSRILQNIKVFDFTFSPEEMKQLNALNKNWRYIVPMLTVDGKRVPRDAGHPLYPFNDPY
Sequence of UniProt P17096 (P17096 whole entry): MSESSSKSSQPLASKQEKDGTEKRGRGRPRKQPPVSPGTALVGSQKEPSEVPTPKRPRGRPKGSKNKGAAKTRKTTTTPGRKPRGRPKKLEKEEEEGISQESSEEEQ
Sequence of UniProt P50897 (P50897 whole entry): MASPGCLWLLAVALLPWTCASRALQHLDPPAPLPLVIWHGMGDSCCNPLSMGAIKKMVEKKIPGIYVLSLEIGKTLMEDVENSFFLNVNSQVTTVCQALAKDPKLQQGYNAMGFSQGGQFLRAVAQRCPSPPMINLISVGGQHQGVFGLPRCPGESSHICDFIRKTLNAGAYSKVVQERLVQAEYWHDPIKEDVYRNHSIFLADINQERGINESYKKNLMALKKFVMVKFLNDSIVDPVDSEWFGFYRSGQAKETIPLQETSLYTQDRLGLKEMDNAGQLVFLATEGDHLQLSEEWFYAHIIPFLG

Compound in the first assay: Nc1nc2c(ncn2[C@@H]2O[C@H](COP(=O)(O)OP(=O)(O)OP(=O)(O)O)[C@@H](O)[C@H]2O)c(=O)[nH]1 [guanosine triphosphate]
Nature of the assay: NP40-soluble protein abundance relative to vehicle (solubility fold change) (ratio); higher = more soluble protein in presence of GTP. The conditions noted are these: concentration: 0.1mM. The procedure, abridged: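 Crude Jurkat lysate, prepared by Dounce homogenisation, was exposed to eight concentrations from 0.1 to 10 mM for 10 min at room temperature and then 3 min at 37 °C. Solubilisation used 0.8% NP40 with benzonase for 60 min at 4 °C, followed by ultracentrifugation and TMT labelling of the supernatant for LC-MS/MS. After vsn normalisation of intensities, each value is the fold change against the detergent-processed vehicle within each replicate, across three independent experiments.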
As for UniProt O43665|O43665-2|O43665-3, the NP40-soluble protein abundance is 0.802 ± 0.079.

For the target UniProt O00567, the NP40-soluble protein abundance worked out at 1.05 ± 0.035.

As for ARID1A (UniProt O14497), the NP40-soluble protein abundance worked out at 0.993 ± 0.031.

With J3QTA6|Q9BRQ6 (UniProt Q9BRQ6), the NP40-soluble protein abundance is 1 ± 0.084.

For AKR1A1 (UniProt P14550), the NP40-soluble protein abundance was determined as 0.93 ± 0.035.

On to J3QQJ5|Q9Y2L5 (UniProt Q9Y2L5), for which the NP40-soluble protein abundance came to 1.09 ± 0.062.

UniProt P17096|P17096-2: the NP40-soluble protein abundance came to 1.06 ± 0.062.

On to AK4 (UniProt P27144), for which the NP40-soluble protein abundance amounted to 0.983 ± 0.072.

In the case of UniProt P12931|P12931-2, the NP40-soluble protein abundance was found to be 1.05 ± 0.05.

As to UniProt O14776|O14776-2, the NP40-soluble protein abundance amounted to 0.97 ± 0.042.

As for UniProt P17812, the NP40-soluble protein abundance was 1.04 ± 0.085.

With NUDT2 (UniProt P50583), the NP40-soluble protein abundance stood at 0.93 ± 0.17.

Regarding CRKL (UniProt P46109), the NP40-soluble protein abundance was found to be 0.973 ± 0.029.

Take “UniProt P11388|P11388-2|P11388-3|P11388-4”: the NP40-soluble protein abundance came out at 1.06 ± 0.054.

Consider NUP62 (UniProt P37198), for which the NP40-soluble protein abundance is 0.8692 ± 0.0052.

For K7EPN2|P22830|P22830-2 (UniProt P22830), the NP40-soluble protein abundance worked out at 1.06 ± 0.013.

In the case of UniProt O15111, the NP40-soluble protein abundance amounted to 1.03 ± 0.04.

For the target UniProt O60508|Q5SRN1, the NP40-soluble protein abundance was 1.07 ± 0.031.

With SLC16A7 (UniProt O60669), the NP40-soluble protein abundance was found to be 1.09 ± 0.034.

As to FXR1 (UniProt P51114), the NP40-soluble protein abundance was 1.13 ± 0.11.

Regarding “P15531-2|P22392-2|Q32Q12 (UniProt Q32Q12+P22392+P15531)”, the NP40-soluble protein abundance was determined as 0.983 ± 0.029.

For the target UniProt P54578|P54578-2, the NP40-soluble protein abundance worked out at 0.975 ± 0.029.

Turning to M0R2S1|P62987 (UniProt P62987), the NP40-soluble protein abundance came to 0.88 ± 0.084.

In the case of RPL21 (UniProt P46778), the NP40-soluble protein abundance amounted to 0.981 ± 0.092.

Regarding “I3L3Y9|I3L4X7|Q13227|Q13227-2 (UniProt Q13227)”, the NP40-soluble protein abundance turned out to be 0.978 ± 0.059.

Regarding PPT1 (UniProt P50897), the NP40-soluble protein abundance turned out to be 0.888 ± 0.06.

For the target URB1 (UniProt O60287), the NP40-soluble protein abundance is 1.07 ± 0.019.

Regarding H2AFX (UniProt P16104), the NP40-soluble protein abundance stood at 0.94 ± 0.014.

On to UniProt P09651|P09651-2, for which the NP40-soluble protein abundance was 1.03 ± 0.067.

In the case of UniProt O43760|O43760-2, the NP40-soluble protein abundance worked out at 0.957 ± 0.086.

On to “UniProt P04150|P04150-10|P04150-2|P04150-3|P04150-5|P04150-6|P04150-7|P04150-8|P04150-9|P04150-11|P04150-12|P04150-13”, for which the NP40-soluble protein abundance is 0.899 ± 0.13.

As to J3QT87|Q96SW2|Q96SW2-2 (UniProt Q96SW2), the NP40-soluble protein abundance was determined as 1.07 ± 0.084.

Consider UniProt P20339|P20339-2, for which the NP40-soluble protein abundance stood at 0.999 ± 0.016.

As for CBR3 (UniProt O75828), the NP40-soluble protein abundance is 1.15 ± 0.032.

Turning to P0C0S5|Q71UI9 (UniProt Q71UI9+P0C0S5), the NP40-soluble protein abundance was found to be 0.898 ± 0.042.

With “UniProt O95758-2|O95758-6|O95758|O95758-1|O95758-4|O95758-5|O95758-7”, the NP40-soluble protein abundance was 1.02 ± 0.074.

Take KIN (UniProt O60870): the NP40-soluble protein abundance was 0.9988 ± 0.0042.

Take UniProt P25705|P25705-2: the NP40-soluble protein abundance worked out at 0.981 ± 0.022.

The assay is the same for the next values; noted with them: concentration: 0.5mM.
For UniProt O43665|O43665-2|O43665-3, the NP40-soluble protein abundance worked out at 0.748 ± 0.035.

In the case of UniProt O00567, the NP40-soluble protein abundance turned out to be 1.03 ± 0.046.

Consider ARID1A (UniProt O14497), for which the NP40-soluble protein abundance amounted to 1.06 ± 0.016.

As for J3QTA6|Q9BRQ6 (UniProt Q9BRQ6), the NP40-soluble protein abundance came to 1.01 ± 0.083.

With AKR1A1 (UniProt P14550), the NP40-soluble protein abundance turned out to be 0.912 ± 0.034.

For the target J3QQJ5|Q9Y2L5 (UniProt Q9Y2L5), the NP40-soluble protein abundance came to 1.1 ± 0.12.

Regarding UniProt P17096|P17096-2, the NP40-soluble protein abundance was 1.06 ± 0.12.

For the target AK4 (UniProt P27144), the NP40-soluble protein abundance turned out to be 0.887 ± 0.088.

With UniProt P12931|P12931-2, the NP40-soluble protein abundance is 1.05 ± 0.063.

With UniProt O14776|O14776-2, the NP40-soluble protein abundance came to 0.962 ± 0.056.

In the case of UniProt P17812, the NP40-soluble protein abundance amounted to 1.03 ± 0.089.

Turning to NUDT2 (UniProt P50583), the NP40-soluble protein abundance came out at 0.902 ± 0.14.

For the target CRKL (UniProt P46109), the NP40-soluble protein abundance was 0.958 ± 0.058.

Take “UniProt P11388|P11388-2|P11388-3|P11388-4”: the NP40-soluble protein abundance was determined as 1.14 ± 0.036.

As for NUP62 (UniProt P37198), the NP40-soluble protein abundance was determined as 0.889 ± 0.025.

Take K7EPN2|P22830|P22830-2 (UniProt P22830): the NP40-soluble protein abundance was found to be 1.06 ± 0.034.

On to UniProt O15111, for which the NP40-soluble protein abundance came out at 1.04 ± 0.07.

As for UniProt O60508|Q5SRN1, the NP40-soluble protein abundance was found to be 1.1 ± 0.017.

SLC16A7 (UniProt O60669): the NP40-soluble protein abundance was determined as 0.98 ± 0.24.

As to FXR1 (UniProt P51114), the NP40-soluble protein abundance came out at 1.23 ± 0.075.

As to “P15531-2|P22392-2|Q32Q12 (UniProt Q32Q12+P22392+P15531)”, the NP40-soluble protein abundance worked out at 0.946 ± 0.049.

In the case of UniProt P54578|P54578-2, the NP40-soluble protein abundance turned out to be 0.998 ± 0.021.

Take M0R2S1|P62987 (UniProt P62987): the NP40-soluble protein abundance is 0.895 ± 0.11.

RPL21 (UniProt P46778): the NP40-soluble protein abundance came out at 1 ± 0.082.

Regarding “I3L3Y9|I3L4X7|Q13227|Q13227-2 (UniProt Q13227)”, the NP40-soluble protein abundance was 0.878 ± 0.0093.

For PPT1 (UniProt P50897), the NP40-soluble protein abundance is 0.859 ± 0.12.

On to URB1 (UniProt O60287), for which the NP40-soluble protein abundance is 1.16 ± 0.061.

As for H2AFX (UniProt P16104), the NP40-soluble protein abundance stood at 0.955 ± 0.036.

Regarding UniProt P09651|P09651-2, the NP40-soluble protein abundance was 1.11 ± 0.082.

Turning to UniProt O43760|O43760-2, the NP40-soluble protein abundance was 0.909 ± 0.12.

Consider “UniProt P04150|P04150-10|P04150-2|P04150-3|P04150-5|P04150-6|P04150-7|P04150-8|P04150-9|P04150-11|P04150-12|P04150-13”, for which the NP40-soluble protein abundance worked out at 0.946 ± 0.032.

In the case of J3QT87|Q96SW2|Q96SW2-2 (UniProt Q96SW2), the NP40-soluble protein abundance is 1.07 ± 0.1.

Take UniProt P20339|P20339-2: the NP40-soluble protein abundance amounted to 1.08 ± 0.04.

In the case of CBR3 (UniProt O75828), the NP40-soluble protein abundance stood at 1.21 ± 0.11.

Turning to P0C0S5|Q71UI9 (UniProt Q71UI9+P0C0S5), the NP40-soluble protein abundance was found to be 0.919 ± 0.033.

Turning to “UniProt O95758-2|O95758-6|O95758|O95758-1|O95758-4|O95758-5|O95758-7”, the NP40-soluble protein abundance is 0.974 ± 0.052.

As for KIN (UniProt O60870), the NP40-soluble protein abundance turned out to be 0.993 ± 0.013.

For UniProt P25705|P25705-2, the NP40-soluble protein abundance stood at 1.04 ± 0.057.
